# About 1,000 (1.4%) of roughly 69,000 compounds showed an effect of 50% or more. The sample holds strong results, similar compounds and a random draw of the others, so the mix is not that of the screen.
# Test system: Leishmania donovani
# Assay: Leishmania intramacrophage assay
# Assay type: functional, organism-based
# Parameters: scale not given: in the data most compounds retested in dose-response had high values
structure (smiles),measurement,setting,value
Cc1nnsc1C(=O)N1CCCC(c2nccn2Cc2cscn2)C1 (centres undefined),Percent Effect,"30.3 µM, […]",-3.035%
O=C(NC[C@]12COC[C@H]1CN(Cc1cccc(F)c1)C2)c1ccco1,Percent Effect,"30.3 µM, […]",61.24%
Cc1ccsc1CN1C[C@@H]2COC[C@]2(CNC(=O)c2ccco2)C1.O=C(O)C(F)(F)F,Percent Effect,"30.3 µM, […]",31.86%
Cn1cc(CN2C[C@@H]3COC[C@]3(CNC(=O)c3ccco3)C2)cn1.O=C(O)C(F)(F)F,Percent Effect,"30.3 µM, […]",-2.896%
CNC(=O)NCC(CO)Cc1ccccc1OC(F)(F)F (centres undefined),Percent Effect,"30.3 µM, […]",7.334%
CC(c1cccc(-c2ncc(C#N)c(N)n2)c1)N(C)C (centres undefined),Percent Effect,"30.3 µM, […]",-18.48%
CC(c1cccc(-c2ncccc2C#N)c1)N(C)C (centres undefined),Percent Effect,"30.3 µM, […]",54.7%
CC(c1cccc(-c2ncccc2F)c1)N(C)C (centres undefined),Percent Effect,"30.3 µM, […]",42.01%
Cc1cccc(C(=O)N2C[C@@H]3[C@H](CC(=O)Nc4cccnc4)[C@@H]3C2)n1.O=C(O)C(F)(F)F.O=C(O)C(F)(F)F,Percent Effect,"30.3 µM, […]",3.537%
N#Cc1ccnc(N2CCN(C(=O)c3ccc4c(c3)CCO4)CC2)c1,Percent Effect,"30.3 µM, […]",-46.75%
Cc1ccsc1-c1cccc(-c2ccn(CC3CCNC3)n2)c1 (centres undefined),Percent Effect,"30.3 µM, […]",82.16%
c1cc(-c2cncnc2)cc(-c2ccn(CC3CCNC3)n2)c1 (centres undefined),Percent Effect,"30.3 µM, […]",5.053%
Cc1nccc(-c2cccc(-c3ccn(CC4CCNC4)n3)c2)n1 (centres undefined),Percent Effect,"30.3 µM, […]",-9.02%
Cc1ccc(CN(C)C(=O)NCC(C)(C)CCS(C)(=O)=O)s1,Percent Effect,"30.3 µM, […]",20%
CCCNCc1ccc(OCc2ccc3c(c2)OCCO3)cc1.Cl,Percent Effect,"30.3 µM, […]",67.66%
CNCc1ccc(OCc2ccc3c(c2)OCCO3)cc1.Cl,Percent Effect,"30.3 µM, […]",22.52%
CCNCc1ccc(OCc2ccc3c(c2)OCCO3)cc1.Cl,Percent Effect,"30.3 µM, […]",21.82%
CN1CCC(c2nnc3ccc(C(=O)NC4CCCC4)cn23)C1.O=C(O)C(F)(F)F (centres undefined),Percent Effect,"30.3 µM, […]",23.32%
Fc1ccc2[nH]c(C3CCCN3CCCn3cccn3)nc2c1 (centres undefined),Percent Effect,"30.3 µM, […]",2.015%
Fc1ccc2[nH]c(C3CCCN3CCc3ccccn3)nc2c1 (centres undefined),Percent Effect,"30 µM, 30.03 µM",50.9%
O=C(CN1CCCC1c1nc2cc(F)ccc2[nH]1)NCc1ccccn1 (centres undefined),Percent Effect,"30.3 µM, […]",34.7%
Cc1ccc(C(=O)N2C[C@@H]3COC[C@]3(COc3cccnc3)C2)cn1,Percent Effect,"30 µM, 30.03 µM",15.47%
CC1CN(CC(=O)Nc2ccncc2)CCN1c1nccs1 (centres undefined),Percent Effect,30 µM,51.62%
CC1CN(CC(=O)Nc2nncs2)CCN1c1nccs1 (centres undefined),Percent Effect,"30 µM, 30.03 µM",5.617%
CC1CN(CC(=O)Nc2cccnc2)CCN1c1nccs1 (centres undefined),Percent Effect,"30 µM, 30.03 µM",19.22%
CN(Cc1csc(-c2cccs2)n1)Cc1ncccc1C(=O)O,Percent Effect,"30.3 µM, […]",21.95%
Cc1nc(CN(C)Cc2csc(-c3cccs3)n2)co1,Percent Effect,"30.3 µM, […]",17.38%
CN(Cc1csc(-c2cccs2)n1)Cc1cccnc1N,Percent Effect,"30.3 µM, […]",54.27%
Cc1cc(C)nc(N2CCC(c3cccc(CCC(=O)O)n3)CC2)n1,Percent Effect,"30.3 µM, […]",-9.293%
COc1ccc(CN2CCc3ncnc(C4CCOC4)c3CC2)cc1.O=C(O)C(F)(F)F (centres undefined),Percent Effect,"30 µM, 30.03 µM",20.96%
CCOCc1ccccc1NC(=O)NC1CCN(C2CCCC2)C1 (centres undefined),Percent Effect,"30.3 µM, […]",-2.945%
CN(C)c1ncc(CN2CCOC(C(=O)Nc3ccccc3)C2)cn1 (centres undefined),Percent Effect,"30 µM, 30.03 µM",-7.564%
Cc1cc(C)c(CNC(=O)N2CCCC2c2cccn2C)c(=O)[nH]1 (centres undefined),Percent Effect,"30 µM, 30.03 µM",13.7%
CC(CO)NC(=O)c1ccc2[nH]/c(=N\S(C)(=O)=O)sc2c1 (centres undefined),Percent Effect,"30.3 µM, […]",-35.22%
C[C@@H](CO)NC(=O)c1ccc2nc(NS(C)(=O)=O)sc2c1,Percent Effect,"30.3 µM, […]",55.63%
CSCC[C@@H](CO)NC(=O)c1ccc2nc(NS(C)(=O)=O)sc2c1,Percent Effect,"30.3 µM, […]",-13.25%
CC(C)c1nn(C)c(N(C)C)c1CNC1CCCOc2ccccc21 (centres undefined),Percent Effect,"30.3 µM, […]",11.28%
Cc1c(C(=O)N2CCOCC2)n(C)c2ccc(Cl)cc12.Cl,Percent Effect,"30.3 µM, […]",19.33%
Cc1c(C(=O)N2CCC(N3CCCCC3)CC2)n(C)c2ccc(Cl)cc12,Percent Effect,"30.3 µM, […]",83.29%
Cc1c(C(=O)N2CCN(C)CC2)n(C)c2ccc(Cl)cc12,Percent Effect,"30.3 µM, […]",11.88%
O=C1CC[C@H](C(=O)N(CCc2ccccc2)C2CCOC2)N1 (some centres undefined),Percent Effect,"30.3 µM, […]",6.545%
O=C(Cc1ccccc1)NC[C@H]1Cn2ccnc2CO1,Percent Effect,"30.3 µM, […]",5.132%
CC(Nc1ncnc2c1CCNC2)c1ccc2c(c1)CCCC2 (centres undefined),Percent Effect,"30.3 µM, […]",82.26%
CCc1nc2c(NCC3COc4cc(OC)ccc4C3)ncnc2o1 (centres undefined),Percent Effect,"30.3 µM, […]",60.09%
O=C(c1ccoc1)N1CCCCC1c1nc[nH]n1 (centres undefined),Percent Effect,"30.3 µM, […]",24.92%
NC(=O)C1CCN(S(=O)(=O)c2cnn(-c3ccccc3)c2)CC1,Percent Effect,"30.3 µM, […]",68.11%
O=C(O)C(F)(F)F.O=C([C@H]1COC[C@H]2CN(c3ncc(F)cn3)C[C@H]21)N1CCOCC1,Percent Effect,"30.3 µM, […]",11.96%
O=C(Nc1cccc(OCC(F)F)n1)c1ccncc1F,Percent Effect,"30.3 µM, […]",29.54%
Cc1[nH]c2ccc(C#N)cc2c1CCNc1ncnc2c1CCNCC2,Percent Effect,"30.3 µM, […]",16.81%
O=C(O)C(F)(F)F.O=C(c1cscn1)N1CCCC2(CCN2Cc2cccc(F)c2)C1 (centres undefined),Percent Effect,"30.3 µM, […]",40.36%
COc1ccnc(N2CCN(C(=O)c3csc(C4CC4)n3)CC2)n1,Percent Effect,"30 µM, 30.03 µM",15.31%
CC(CN1CCCC1=O)NC(=O)Nc1cccnc1-n1cccn1 (centres undefined),Percent Effect,"30.3 µM, […]",-2.319%
C[C@H]1C[C@H]2CN(C(=O)c3cccc4c3OCCO4)CC[C@H]2O1,Percent Effect,"30.3 µM, […]",-11.14%
O=C(C(C1CC1)C1CC1)N1CCC(n2ccnn2)CC1,Percent Effect,"30.3 µM, […]",12.14%
Cc1nc(CN2CCc3ncnc(-c4ccccc4)c3CC2)cs1.O=C(O)C(F)(F)F,Percent Effect,"30.3 µM, […]",41.98%
O=C(NCCc1ccc(F)cc1)C1CN(C(=O)Cn2cncn2)C1,Percent Effect,"30.3 µM, […]",19.84%
Cc1ccc(-c2cc(CNc3ncnc4c3CCNCC4)no2)cc1,Percent Effect,"30.3 µM, […]",97.6%
NCCc1nc(N(Cc2cncs2)C2CC2)c2ccccc2n1,Percent Effect,"30.3 µM, […]",-1.942%
CS(=O)(=O)NCc1cn2c(n1)CN(Cc1cccnc1)CC2.O=C(O)C(F)(F)F.O=C(O)C(F)(F)F,Percent Effect,"30.3 µM, […]",33.92%
CC(C)NC(=O)N1CCC(c2nnc3n2CCNC3)CC1,Percent Effect,"30.3 µM, […]",-10%
COC(=O)CN(C(=O)c1ccco1)c1cccc(F)c1,Percent Effect,"30.3 µM, […]",-4.639%
CCc1nnc(CNC2CCN(c3ncnc4c(C)csc34)CC2)s1,Percent Effect,"30.3 µM, […]",52.55%
CC(C)Nc1cccc(C(=O)NCC(O)c2cccc(F)c2)c1 (centres undefined),Percent Effect,"30.3 µM, […]",8.412%
c1ccc(CN2CCC(CCNc3ncnc4c3CCNCC4)C2)cc1 (centres undefined),Percent Effect,"30.3 µM, […]",-39.7%
